Common to all, as to test: PBM binding z-score (relative to random genomic background probes); higher = stronger binding; sequences stand for … in GC…GCGATTGACAGCGTAGAATGAAGG
In assay [1] the test system is FXR:RXRa (NR concentration 270 nM, RXRa partner concentration 90 nM). The procedure, abridged:
(§1)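 For binding z-scores, the reference was random background probes on custom Agilent 4×180K protein-binding microarrays. These arrays were incubated 1 h with ligand-free nuclear receptor dimers in PBS pH 7.4, 2% milk, 0.02% Triton X-100, 1 mM DTT, 0.2 mg/mL BSA and 0.4 mg/ml salmon testes DNA. Fluorescence was scanned after antibody detection of each partner (one per run) and regression-normalized.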

For assay [2], the system named is LXRa:RXRa (NR concentration 270 nM, RXRa partner concentration 90 nM). The procedure, abridged: as §1
For assay [3], the system named is LXRa homodimer (NR concentration 270 nM). The procedure, abridged: as §1
The test system of assay [4] is LXRb:RXRa (NR concentration 270 nM, RXRa partner concentration 90 nM). A digest of the protocol: as §1
Assay [5] has as its system LXRb homodimer (NR concentration 270 nM). The procedure, abridged:
as §1

In assay [6] the test system is PPARa:RXRa (NR concentration 270 nM, RXRa partner concentration 90 nM). A digest of the protocol:
as §1

In assay [7] the test system is PPARg:RXRa (NR concentration 180 nM, RXRa partner concentration 90 nM). The procedure, abridged:
as §1

The test system of assay [8] is PPARg:RXRa 270nM:90nM, anti-RXR (NR concentration 270 nM, RXRa partner concentration 90 nM). The procedure, abridged:
as §1

The test system of assay [9] is PPARg:RXRa 30nM:10nM, anti-RXR (NR concentration 30 nM, RXRa partner concentration 10 nM). The procedure, abridged:
as §1

The test system of assay [10] is PPARg:RXRa 90nM:30nM, anti-RXR (NR concentration 90 nM, RXRa partner concentration 30 nM). A digest of the protocol: as §1

On to CCGACTGGGGCATAAGGTGACCATAAGCCAGCCC, for which the PBM binding z-score is -0.111 in assay [1]; -0.426 in assay [2]; -0.561 in [3]; -0.432 in assay [4]; -1.62 in assay [5]; 1.3 in assay [6]. The PBM binding z-score worked out at 2.04 in [7], 2.92 in [8], 0.757 in [9] and 2.38 in assay [10].

As to CAAACTAGGTCAGAGGTCAAAGTCGAGCCAACCA, the PBM binding z-score in assay [1] was determined as 7.41; in assay [2] it was 6.65; in [3], 5.53; in assay [4], 6.17; in assay [5] it was 2.6; in [6] it was 7.53. Further, the PBM binding z-score in assay [7] was found to be 13.4; in assay [8], 11.1; in [9], 11.7; in [10], 12.8.

As to GCGGCTAGGTCAACTGATGGTCAGCTAAAGCTCG, the PBM binding z-score in assay [1] was 4; in assay [2], 2.78; in [3], 0.177; in assay [4], 1.99; in assay [5], -0.808; in [6] it was 3.56. Besides, the PBM binding z-score in assay [7] was determined as 2.23; in assay [8], 2.36; in assay [9], 0.0288; in assay [10], 1.44.

With TCTTGTAGATCAAAGGTTCAGAAAGCCGAAGCCT, the PBM binding z-score amounted to 0.694 in assay [1]; 0.971 in assay [2]; 0.565 in assay [3]; 0.863 in assay [4]; 0.0761 in assay [5]; 2.17 in assay [6]. In addition, the PBM binding z-score in [7] is 3.23; in assay [8], 5.21; in assay [9] it was 4.26; in assay [10], 5.21.

For the sequence TCCTATAGGTAAATGCTAGGTGAAAGTCCGATCT, the PBM binding z-score in [1] is 0.02; in assay [2], 0.489; in assay [3] it was -0.157; in [4], 0.379; in assay [5] it was -0.293; in assay [6] it was 1.16. Besides, the PBM binding z-score in assay [7] was determined as 0.318; in assay [8], 1.7; in assay [9] it was 2.99; in assay [10], 2.19.

In the case of ATCTCTAGGTAACAGGTTCAGTGAAAGAGAGGAC, the PBM binding z-score in [1] came to 0.507; in assay [2], 0.677; in assay [3], 0.529; in assay [4], 0.67; in [5], 1.09; in [6] it was 1.8. Also, the PBM binding z-score in [7] worked out at 2.61; in assay [8], 2.9; in assay [9], 1.5; in [10] it was 2.78.

On to CCTAGTTGGTCAGGAGGTCACTCACCGGATATGA, for which the PBM binding z-score is 3.08 in [1]; 2.85 in [2]; 1.57 in assay [3]; 2.79 in assay [4]; 0.66 in assay [5]; 3.54 in [6]. Moreover, the PBM binding z-score in assay [7] worked out at 2.76; in [8], 3.43; in [9], 1.11; in assay [10], 2.75.

In the case of CGAACTAGGGCATGAGTTGATAGCAAATGCCGAT, the PBM binding z-score in [1] was -0.0776; in assay [2] it was -0.357; in assay [3], -0.246; in assay [4], -0.279; in [5] it was -0.828; in [6] it was 2.34. The PBM binding z-score in assay [7] stood at 4.14; in assay [8], 4.13; in assay [9], 2.03; in [10], 3.43.

As to GATACAGGGTCAGCTAGTGGCCAGAGTATGGAAA, the PBM binding z-score in assay [1] is 4.54; in [2], 2.31; in [3], -0.558; in [4], 2.21; in assay [5], -0.762; in [6], 4.49. For the same sequence, the PBM binding z-score in assay [7] was 3.55; in [8], 3.25; in assay [9] it was 0.61; in assay [10], 1.77.

For TCTCGGAGGACACGAAGGTCAGATCTTTCCAGAG, the PBM binding z-score was 1.76 in assay [1]; 1.41 in [2]; 1.09 in assay [3]; 1.64 in assay [4]; -0.544 in [5]; 1.98 in assay [6]. In addition, the PBM binding z-score was 0.475 in assay [7], 1.77 in [8], 2.61 in [9] and 2 in assay [10].

In the case of TCATATAGGTAATACAGGTGAAACTCGGCATCTA, the PBM binding z-score in [1] came out at 1.07; in assay [2], 1.41; in assay [3] it was 0.63; in [4], 1.14; in assay [5], 0.362; in assay [6], 2.28. Moreover, the PBM binding z-score stood at 1.85 in [7], 2.56 in [8], 3.88 in assay [9] and 3.33 in assay [10].

For the sequence TAGCCTAGTTCATGGGCCAGTATACCACGCGAAC, the PBM binding z-score in assay [1] was 0.00503; in assay [2] it was 0.504; in assay [3] it was -0.133; in assay [4], 0.304; in assay [5] it was -0.689; in assay [6], 0.867. The PBM binding z-score in [7] was 0.6; in [8] it was 0.24; in assay [9] it was -0.416; in [10] it was 0.104.

Regarding GATACAGGGTCAAGGCCAGAGCACGCGTATTGAT, the PBM binding z-score is 6.68 in assay [1]; 4.17 in assay [2]; 0.0226 in [3]; 3.67 in assay [4]; -0.301 in assay [5]; 5.48 in [6]. For the same sequence, the PBM binding z-score in assay [7] is 5.84; in [8], 5.3; in assay [9], 2.03; in assay [10], 4.13.

The values are drawn from the supplement of paper PMC6555819.
